Data: PubChem BioAssay AID1159580 (chemical genetic matrix, 2015)
Screen size: about 5,500 compounds; about 2,000 (36%) were called active. Inconclusive results (about 18%) are left out. No stated cut-off is given here; in the data, active means normalized growth mostly below about 0.91 (no sharp cut-off); inconclusive means no clear call, values can overlap the other calls; inactive means mostly above about 0.92. This is one part of the list.

Test: chemical genetic growth profiling, strain panel (AID 1159580);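 further: tested at 20 µM; growth read once vehicle control cultures reached saturation at 30 °C; 1 = growth at the plate median or of vehicle wells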
Details: growth OD

Measured: normalized growth

CCCc1nc(C(C)(C)O)c(C(=O)OCc2oc(=O)oc2C)n1Cc1ccc(-c2ccccc2-c2nn[nH]n2)cc1
inactive: S. cerevisiae deletion strains, locus YKL009W, strain mrt4, stronger effect = lower value 0.957 | S. cerevisiae deletion strains, locus YKL068W, stronger effect = lower value 0.988 | S. cerevisiae deletion strains, locus YKL085W, strain MDH1 (second series), stronger effect = lower value 0.98 | S. cerevisiae deletion strains, locus YKL085W, strain MDH1, stronger effect = lower value 0.98 | S. cerevisiae deletion strains, locus YKL160W, strain elf1, stronger effect = lower value 0.994 | S. cerevisiae deletion strains, locus YKL190W, strain CNB1, stronger effect = lower value 1.01 | S. cerevisiae deletion strains, locus YKR001C, strain vps1, stronger effect = lower value 0.985 | S. cerevisiae deletion strains, locus YKR026C, strain gcn3, stronger effect = lower value 0.976 | S. cerevisiae deletion strains, locus YKR091W, strain srl3, stronger effect = lower value 0.981 | S. cerevisiae deletion strains, locus YLL001W, strain dnm1, stronger effect = lower value 0.972 | S. cerevisiae deletion strains, locus YLL026W, stronger effect = lower value 0.958 | S. cerevisiae deletion strains, locus YLL041C, strain sdh2, stronger effect = lower value 0.972 | S. cerevisiae deletion strains, locus YLR027C, strain aat2, stronger effect = lower value 0.984 | S. cerevisiae deletion strains, locus YLR039C, strain RIC1, stronger effect = lower value 0.981 | S. cerevisiae deletion strains, locus YLR058C, strain SHM2, stronger effect = lower value 0.988 | S. cerevisiae deletion strains, locus YLR102C, strain apc9, stronger effect = lower value 0.989 | S. cerevisiae deletion strains, locus YLR113W, strain HOG1, stronger effect = lower value 0.987 | S. cerevisiae deletion strains, locus YLR221C, strain rsa3, stronger effect = lower value 1.02 | S. cerevisiae deletion strains, locus YLR258W, strain gsy2, stronger effect = lower value 0.977 | S. cerevisiae deletion strains, locus YLR262C, strain YPT6 (second series), stronger effect = lower value 0.962 | S. cerevisiae deletion strains, locus YLR262C, strain YPT6, stronger effect = lower value 0.987 | S. cerevisiae deletion strains, locus YLR268W, strain sec22, stronger effect = lower value 0.971 | S. cerevisiae deletion strains, locus YLR320W, strain mms22, stronger effect = lower value 1.01 | S. cerevisiae deletion strains, locus YLR330W, strain CHS5, stronger effect = lower value 0.995 | S. cerevisiae deletion strains, locus YLR342W, strain FKS1 (second series), stronger effect = lower value 0.977 | S. cerevisiae deletion strains, locus YLR342W, strain FKS1, stronger effect = lower value 0.978 | S. cerevisiae deletion strains, locus YLR357W, strain rsc2, stronger effect = lower value 0.985 | S. cerevisiae deletion strains, locus YLR370C, strain arc18, stronger effect = lower value 0.947 | S. cerevisiae deletion strains, locus YLR371W, strain rom2, stronger effect = lower value 0.985 | S. cerevisiae deletion strains, locus YLR384C, strain iki3, stronger effect = lower value 0.977 | S. cerevisiae deletion strains, locus YLR418C, strain cdc73, stronger effect = lower value 0.952 | S. cerevisiae deletion strains, locus YML016C, strain PPZ1, stronger effect = lower value 0.993 | S. cerevisiae deletion strains, locus YML032C, strain rad52, stronger effect = lower value 0.993 | S. cerevisiae deletion strains, locus YML120C, strain ndi1, stronger effect = lower value 0.97 | S. cerevisiae deletion strains, locus YML124C, strain tub3, stronger effect = lower value 0.984 | S. cerevisiae deletion strains, locus YMR058W, strain fet3, stronger effect = lower value 0.965 | S. cerevisiae deletion strains, locus YMR078C, strain ctf18, stronger effect = lower value 0.99 | S. cerevisiae deletion strains, locus YMR125W, strain sto1, stronger effect = lower value 0.932 | S. cerevisiae deletion strains, locus YMR129W, stronger effect = lower value 0.97 | S. cerevisiae deletion strains, locus YMR205C, strain PFK2, stronger effect = lower value 0.976 | S. cerevisiae deletion strains, locus YMR223W, strain ubp8, stronger effect = lower value 0.995 | S. cerevisiae deletion strains, locus YMR231W, strain pep5, stronger effect = lower value 0.967 | S. cerevisiae deletion strains, locus YMR263W, strain SAP30, stronger effect = lower value 1.02 | S. cerevisiae deletion strains, locus YMR307W, strain GAS1, stronger effect = lower value 0.894 | S. cerevisiae deletion strains, locus YNL067W, strain RPL9B, stronger effect = lower value 1.03 | S. cerevisiae deletion strains, locus YNL071W, strain lat1, stronger effect = lower value 0.977 | S. cerevisiae deletion strains, locus YNL128W, strain TEP1, stronger effect = lower value 1.02 | S. cerevisiae deletion strains, locus YNL153C, strain GIM3, stronger effect = lower value 0.996 | S. cerevisiae deletion strains, locus YNL183C, strain NPR1, stronger effect = lower value 0.963 | S. cerevisiae deletion strains, locus YNL209W, strain ssb2, stronger effect = lower value 0.971 | S. cerevisiae deletion strains, locus YNL233W, strain BNI4, stronger effect = lower value 0.992 | S. cerevisiae deletion strains, locus YNL248C, strain rpa49, stronger effect = lower value 0.969 | S. cerevisiae deletion strains, locus YNL250W, strain rad50, stronger effect = lower value 0.992 | S. cerevisiae deletion strains, locus YNL271C, strain bni1, stronger effect = lower value 0.992 | S. cerevisiae deletion strains, locus YNL298W, strain CLA4, stronger effect = lower value 0.975 | S. cerevisiae deletion strains, locus YNL307C, strain MCK1, stronger effect = lower value 0.992 | S. cerevisiae deletion strains, locus YNL322C, strain KRE1 (second series), stronger effect = lower value 0.972 | S. cerevisiae deletion strains, locus YNL322C, strain KRE1, stronger effect = lower value 0.997 | S. cerevisiae deletion strains, locus YNR049C, strain mso1, stronger effect = lower value 0.968 | S. cerevisiae deletion strains, locus YNR052C, strain pop2, stronger effect = lower value 0.99 | S. cerevisiae deletion strains, locus YOL006C, strain TOP1, stronger effect = lower value 0.998 | S. cerevisiae deletion strains, locus YOL012C, strain htz1 1.03 | S. cerevisiae deletion strains, locus YOL147C, strain pex11, stronger effect = lower value 0.998 | S. cerevisiae deletion strains, locus YOR001W, strain rrp6, stronger effect = lower value 0.943 | S. cerevisiae deletion strains, locus YOR061W, strain CKA2, stronger effect = lower value 0.989 | S. cerevisiae deletion strains, locus YOR069W, strain VPS5, stronger effect = lower value 0.994 | S. cerevisiae deletion strains, locus YOR070C, strain gyp1, stronger effect = lower value 0.992 | S. cerevisiae deletion strains, locus YOR080W, strain dia2, stronger effect = lower value 0.964 | S. cerevisiae deletion strains, locus YOR083W, strain WHI5, stronger effect = lower value 0.993 | S. cerevisiae deletion strains, locus YOR106W, strain vam3, stronger effect = lower value 0.969 | S. cerevisiae deletion strains, locus YOR136W, strain idh2, stronger effect = lower value 0.986 | S. cerevisiae deletion strains, locus YOR144C, strain elg1, stronger effect = lower value 0.985 | S. cerevisiae deletion strains, locus YOR184W, strain ser1, stronger effect = lower value 0.995 | S. cerevisiae deletion strains, locus YOR231W, strain MKK1, stronger effect = lower value 0.958 | S. cerevisiae deletion strains, locus YOR265W, strain rbl2, stronger effect = lower value 0.979 | S. cerevisiae deletion strains, locus YOR270C, strain vph1, stronger effect = lower value 1.01 | S. cerevisiae deletion strains, locus YOR290C, strain snf2, stronger effect = lower value 0.983 | S. cerevisiae deletion strains, locus YOR316C, strain cot1, stronger effect = lower value 0.989 | S. cerevisiae deletion strains, locus YPL051W, strain arl3, stronger effect = lower value 0.988 | S. cerevisiae deletion strains, locus YPL055C, strain LGE1, stronger effect = lower value 0.993 | S. cerevisiae deletion strains, locus YPL078C, strain atp4, stronger effect = lower value 0.961 | S. cerevisiae deletion strains, locus YPL106C, strain sse1, stronger effect = lower value 0.894 | S. cerevisiae deletion strains, locus YPL240C, strain hsp82, stronger effect = lower value 0.974 | S. cerevisiae deletion strains, locus YPL241C, strain CIN2, stronger effect = lower value 0.999 | S. cerevisiae deletion strains, locus YPL256C, strain CLN2, stronger effect = lower value 0.95 | S. cerevisiae deletion strains, locus YPR119W, strain clb2, stronger effect = lower value 0.992 | S. cerevisiae deletion strains, locus YPR141C, strain kar3, stronger effect = lower value 0.99 | S. cerevisiae deletion strains, locus YPR163C, strain tif3, stronger effect = lower value 0.981 | S. cerevisiae deletion strains, locus YPR167C, strain met16, stronger effect = lower value 0.982 | S. cerevisiae deletion strains, strain wtn01, stronger effect = lower value 0.981 | S. cerevisiae strains, strain wild type, stronger effect = lower value 1.02
